Source: PubChem
MEKK3 PB1 HTS: modulators of MEKK3-MEK5 PB1 binding, primary screen, biochemical, wildtype MEKK3, multiplex bead flow cytometry, Alexa488-MEK5; Mitogen-activated protein kinase kinase kinase 3 (Homo sapiens), Q99759; bead-based flow cytometry, Alexa488-MEK5 binding to MEKK3; actives lie on both sides; 0 = blocked by unlabeled MEK5, 100 = vehicle; binding response (% of control), % at 10 µM; actives 1.4% (n = 290,000); AID 1529, 2009;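 active means binding response more than 3 SD above or below the average of its plate-row segment, actives on both sides; inconclusive means wells at one plate position flagged as instrument error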;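 further: Alexa488 bead fluorescence after subtracting the streptavidin-only scavenger bead signal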
MEKK2 WT-MEK5: modulators of MEK5 binding to wildtype MEKK2, primary screen, biochemical, multiplex bead flow cytometry, Alexa488-MEK5; Mitogen-activated protein kinase kinase kinase 2 (Homo sapiens), Q9Y2U5; Alexa488-MEK5 binding to MEKK2 WT; actives lie on both sides; binding response (% of control), % at 10 µM; actives 1.1% (n = 290,000); AID 1531, 2009; in the data active means binding response below about 67% or above about 130%; inconclusive means no clear call, values can overlap the other calls; inactive means in between
UBC13 polyUb: UBC13 polyubiquitin chain formation inhibitors, primary screen, biochemical, TR-FRET, uHTS. Ubiquitin-conjugating enzyme E2 N (Homo sapiens), P61088. inhibition, % at 20 µM. actives 0.47% (n = 330,000). AID 485273, 2010; in the data active means inhibition above about 45%, passing the limit was not always enough; inconclusive means no clear call, values can overlap the other calls
Target sequence (P61088 whole entry, looked up): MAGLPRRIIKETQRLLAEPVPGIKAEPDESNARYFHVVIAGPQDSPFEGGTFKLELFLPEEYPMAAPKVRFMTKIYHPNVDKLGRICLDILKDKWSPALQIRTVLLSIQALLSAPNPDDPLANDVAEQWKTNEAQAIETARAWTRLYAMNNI
MEKK2 mut-MEK5: MEK5 binding signal on mutant MEKK2 PB1, primary screen, biochemical, multiplex bead flow cytometry, Alexa488-MEK5; actives 0.35% (n = 290,000); Alexa488-MEK5 binding to MEKK2 mutant; percent response, % at 10 µM; AID 1530, 2009; in the data active means percent response above about 24%, passing the limit was not always enough
Rce1 inhib: yeast Rce1p protease inhibitors, primary screen, biochemical, fluorescence, cell-free homogeneous | actives 0.27% (n = 290,000) | calls only | yeast membranes, quenched prenylated peptide cleavage fluorescence | CAAX prenyl protease 2 (Saccharomyces cerevisiae (strain ATCC 204508 / S288c)), Q03530;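 active means fall in fluorescence gain of 50% or more versus controls, with final raw signal at or below 3038400; inconclusive means same 50% fall but final raw signal above 3038400; inactive means fall in fluorescence gain under 50%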;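 further: plate controls were neutral control wells for no effect and wells lacking membranes for full effect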
Target sequence (Q03530 whole entry, looked up): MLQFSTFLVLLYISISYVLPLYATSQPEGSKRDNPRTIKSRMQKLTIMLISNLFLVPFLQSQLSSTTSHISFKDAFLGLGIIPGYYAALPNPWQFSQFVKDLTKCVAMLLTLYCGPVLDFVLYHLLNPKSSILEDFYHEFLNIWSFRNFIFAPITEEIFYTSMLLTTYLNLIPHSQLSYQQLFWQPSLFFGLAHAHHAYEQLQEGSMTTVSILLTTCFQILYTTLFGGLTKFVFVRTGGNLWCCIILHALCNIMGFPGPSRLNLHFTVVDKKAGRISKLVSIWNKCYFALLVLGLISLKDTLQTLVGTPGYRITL
MEKK2wt confirm: modulators of MEK5 binding to wildtype MEKK2, confirmation, biochemical, single concentration, multiplex bead flow cytometry | binding response (% of control), % at 10 µM | Alexa488-MEK5 binding to MEKK2 WT; actives lie on both sides | shares compounds with MEKK3 PB1 HTS | actives 2.4% (n = 5,900); in the data active means binding response below about 16% or above about 210%; inactive means in between
MEKK2mut-MEK5: mutant MEKK2 PB1-MEK5 binding signal retest – biochemical, single concentration, multiplex bead flow cytometry, confirmation; shares compounds with MEKK3 PB1 HTS; Alexa488-MEK5 binding to MEKK2 mutant; percent response, % at 10 µM; actives 2% (n = 5,900); in the data active means percent response mostly above about 71%, no sharp cut-off; inactive means mostly below about 38%;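 further: higher means compound restores mutant binding toward wildtype level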
MEKK3 confirm: MEKK3 wild-type PB1 binding to MEK5, inhibitors, confirmation, biochemical, bead multiplex flow cytometry, single concentration, wildtype; Alexa488-MEK5 binding to MEKK3; active compounds read low; shares compounds with MEKK3 PB1 HTS; actives 1.8% (n = 5,900); binding response (% of control), % at 10 µM; AID 1894, 2009;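 active means binding response below 72% of control, or above a set upper limit, though filed actives all read lower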;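 further: 100% = DMSO only wells and 0% = binding blocked by excess unlabeled MEK5; lower values mean stronger disruption of MEK5 binding to MEKK3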
Starred values were filed as active, the others as inactive; [ ] = another dose, or the depositor's remark. In the library only some 2.5% were active in any assay of this set; here they are far more common.

For c1ccc2c(c1)ccc1ccccc12 the results were UBC13 polyUb 12.1.
For COc1ccc(CCNC(=O)CC2Nc3cc(C)c(C)cc3NC2=O)cc1OC (stereo unspecified) the results were MEKK3 PB1 HTS 0.0*[inhibitor], MEKK2 WT-MEK5 1.0*[inhibitor], UBC13 polyUb -3.3, MEKK2 mut-MEK5 -20.0, Rce1 inhib inactive, MEKK2wt confirm 102.0, MEKK2mut-MEK5 4.0 and MEKK3 confirm 105.0.
CCOc1ccc(C(=O)NCC(c2cccs2)N(C)C)cc1OCC (stereo unspecified) was read as MEKK3 PB1 HTS 70.0*[inhibitor], MEKK2 WT-MEK5 94.0, UBC13 polyUb -6.4, MEKK2 mut-MEK5 -2.0, Rce1 inhib inactive, MEKK2wt confirm 100.0, MEKK2mut-MEK5 5.0 and MEKK3 confirm 103.0.
O=C(Nc1cccc(O)c1)c1c(O)c2ccccc2[nH]c1=O was read as MEKK3 PB1 HTS 97.0, MEKK2 WT-MEK5 95.0, UBC13 polyUb 18.6, MEKK2 mut-MEK5 6.0 and Rce1 inhib inactive.
CCOC(=O)CN1C=C(c2ccc3ccccc3n2)C(C[N+](=O)[O-])c2ccccc21 (stereo unspecified) was read as MEKK3 PB1 HTS 103.0, MEKK2 WT-MEK5 67.0*, UBC13 polyUb -112.5, MEKK2 mut-MEK5 82.0*, Rce1 inhib inactive, MEKK2wt confirm 102.0, MEKK2mut-MEK5 -10.0 and MEKK3 confirm 96.0.
For Cc1cc(Cl)ccc1OCC(=O)Nn1c(C)ccc1C the results were MEKK3 PB1 HTS 128.0*, MEKK2 WT-MEK5 123.0, UBC13 polyUb 2.4, MEKK2 mut-MEK5 9.0, Rce1 inhib inactive, MEKK2wt confirm 96.0, MEKK2mut-MEK5 -1.0 and MEKK3 confirm 100.0.
Screening O=C(Nc1ccc(Br)c(C(F)(F)F)c1)c1ccc(C(F)(F)F)cc1 returned MEKK3 PB1 HTS 119.0, MEKK2 WT-MEK5 139.0*, UBC13 polyUb -1.0, MEKK2 mut-MEK5 10.0, Rce1 inhib inactive, MEKK2wt confirm 141.0, MEKK2mut-MEK5 18.0 and MEKK3 confirm 103.0.
`COc1cc(-c2ccc3c(=O)c4ccccc4n(C)c3c2)cc(OC)c1OC` gave MEKK3 PB1 HTS 100.0, MEKK2 WT-MEK5 95.0, UBC13 polyUb 10.6, MEKK2 mut-MEK5 0.0 and Rce1 inhib inactive.
COc1ccc(-c2[nH]c(-c3ccc(C)cc3)nc2SCC(=O)Nc2nccs2)cc1 was read as MEKK3 PB1 HTS 134.0*, MEKK2 WT-MEK5 106.0, UBC13 polyUb -9.1, MEKK2 mut-MEK5 0.0, Rce1 inhib inactive, MEKK2wt confirm 109.0, MEKK2mut-MEK5 5.0 and MEKK3 confirm 103.0.
`Cc1noc(C)c1NC(=O)Nc1cccc2c1O[C@H](CN(C)S(=O)(=O)c1cccs1)[C@@H](C)CN([C@H](C)CO)C2=O` gave UBC13 polyUb -12.4.
`CCN(CC)C(=O)c1cc(C(C)(C)C)c(O)c(C(C)(C)C)c1` gave MEKK3 PB1 HTS 128.0*, MEKK2 WT-MEK5 105.0, UBC13 polyUb -4.8, MEKK2 mut-MEK5 0.0, Rce1 inhib inactive, MEKK2wt confirm 108.0, MEKK2mut-MEK5 8.0 and MEKK3 confirm 105.0.
CCCN(CC(=O)Nc1ccccc1C)C(=O)/C=C/c1cccs1 was read as MEKK3 PB1 HTS 140.0*, MEKK2 WT-MEK5 108.0, UBC13 polyUb 7.1, MEKK2 mut-MEK5 1.0, Rce1 inhib inactive, MEKK2wt confirm 94.0, MEKK2mut-MEK5 0.0 and MEKK3 confirm 99.0.
`COc1cccc(NC(=O)CSc2nc3c([nH]c4ccccc43)c(=O)n2C)c1` gave MEKK3 PB1 HTS 101.0, MEKK2 WT-MEK5 101.0, UBC13 polyUb -11.8, MEKK2 mut-MEK5 2.0 and Rce1 inhib inactive.
Screening CCN1C(=O)c2cccc3c(S(=O)(=O)Nc4ncccc4C)ccc1c23 returned MEKK3 PB1 HTS 82.0*[inhibitor], MEKK2 WT-MEK5 85.0, UBC13 polyUb 2.1, MEKK2 mut-MEK5 -10.0, Rce1 inhib inactive, MEKK2wt confirm 105.0, MEKK2mut-MEK5 3.0 and MEKK3 confirm 105.0.
Screening COc1ccccc1NC(=O)C1=C(C)Nc2nnnn2C1c1ccncc1 (stereo unspecified) returned MEKK3 PB1 HTS 100.0, MEKK2 WT-MEK5 99.0, UBC13 polyUb 4.5, MEKK2 mut-MEK5 -1.0 and Rce1 inhib inactive.
COC(=O)C1=C(C(=O)OC)[C@@H]2N(C)c3ccc(OC)cc3[C@@]23C[C@@H](C(=O)OC)N(C(=O)NC2CCCCC2)C3=N1 was read as MEKK3 PB1 HTS 2.0*[inhibitor], MEKK2 WT-MEK5 3.0*[inhibitor], UBC13 polyUb -2.4, MEKK2 mut-MEK5 -24.0, Rce1 inhib inactive, MEKK2wt confirm 100.0, MEKK2mut-MEK5 -2.0 and MEKK3 confirm 103.0.
`CCc1ccc2nc(Nc3nc(COC)cc(=O)[nH]3)nc(C)c2c1` gave MEKK3 PB1 HTS 90.0, MEKK2 WT-MEK5 89.0, UBC13 polyUb 1.2, MEKK2 mut-MEK5 -4.0 and Rce1 inhib inactive.
`CCCNC(=O)Cn1c(=O)/c(=C\c2ccc(-c3ccc([N+](=O)[O-])cc3)o2)s/c1=C\C(=O)C(C)(C)C` gave MEKK3 PB1 HTS 90.0, MEKK2 mut-MEK5 132.0*, Rce1 inhib inactive, MEKK2wt confirm 79.0, MEKK2mut-MEK5 -25.0 and MEKK3 confirm 93.0.
`CCOC(=O)c1c(C)[nH]c(C)c1S(=O)(=O)N1CCCCC1` gave MEKK3 PB1 HTS 97.0, MEKK2 WT-MEK5 92.0, UBC13 polyUb -1.7, MEKK2 mut-MEK5 -4.0 and Rce1 inhib inactive.
Screening O=C(Nc1ccc(F)cc1)c1cccnc1NCCc1ccccc1 returned MEKK3 PB1 HTS 142.0*, MEKK2 WT-MEK5 112.0, UBC13 polyUb -0.3, MEKK2 mut-MEK5 1.0, Rce1 inhib inactive, MEKK2wt confirm 100.0, MEKK2mut-MEK5 -6.0 and MEKK3 confirm 103.0.
Screening O=C(Nc1ccccc1)C1=C(c2ccccc2)S(=O)(=O)CCS1(=O)=O returned MEKK3 PB1 HTS 6.0*[inhibitor], MEKK2 WT-MEK5 8.0*[inhibitor], MEKK2 mut-MEK5 -19.0, Rce1 inhib inactive, MEKK2wt confirm 103.0, MEKK2mut-MEK5 -4.0 and MEKK3 confirm 101.0.
COc1cccc(N/C(SCc2ccccc2Cl)=C(/C#N)C(=O)NCc2cccs2)c1 was read as MEKK3 PB1 HTS 121.0, MEKK2 WT-MEK5 98.0, UBC13 polyUb -8.3, MEKK2 mut-MEK5 -1.0 and Rce1 inhib inactive.
